tim23-1 inh – inhibits growth of tim23-1 mutant yeast; S. cerevisiae tim23-1 growth, BacTiter-Glo luminescence, 24 h; inhibition, % at 20 µM; hit rate 1.3% among 330,000;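 active = growth inhibition of the mutant yeast at or above 50%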;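 note: temperature-sensitive mutant grown at 25 °C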
PfHsp90 set2 – inhibits growth of yeast expressing Plasmodium falciparum Hsp90; S. cerevisiae expressing PfHsp90, BacTiter-Glo ATP, 48 h; yeast lacking PDR1 and PDR3 efflux regulators; inhibition, % at 9.4 µM; hit rate 0.32% among 310,000;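 active = every replicate shows inhibition above about 80%, whatever the replicate mean, limit read from the data; inconclusive = mean inhibition reaches the set limit but some replicate falls short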
SKKanGAS inh – SKKanGAS growth inhibition | S. pyogenes SKKanGAS, kanamycin growth, BacTiter-Glo, 6 h | hit rate 1.3% among 300,000 | inhibition, % at 7.5 µM | AID 1662;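 active = mean replicate score, as percent of positive control median, at least 50; inconclusive = mean below 50 but one replicate at or above 50; inactive = mean and every replicate below 50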;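 note: strain carries kanamycin resistance gene driven by streptokinase promoter and grows in 40 µg/ml kanamycin; loss of luminescence reflects streptokinase promoter inhibition or plain growth inhibition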
TIM10 inh – growth inhibitors of TIM10 yeast strain. S. cerevisiae TIM10 strain growth, BacTiter-Glo luminescence, 24 h. inhibition, % at 10 µM. hit rate 1.4% among 330,000. AID 463195;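 active = inhibition of 40% or more at the single tested concentration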;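 note: wild-type TIM10 isogenic control strain grown at permissive 25 °C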
NALP1 yeast inh – blocks the NALP1 inflammasome reconstituted in yeast | AID 2071 | S. cerevisiae NALP1/ASC/caspase-1 growth, X-gal OD620, 72 h | hit rate 0.61% among 280,000 | inhibition, % at 10 µM; in the data active = inhibition mostly above about 24%, no sharp cut-off; inactive = mostly below about 32%
tim10-1 inh – growth inhibitors of tim10-1 mutant yeast. hit rate 2.2% among 330,000. S. cerevisiae tim10-1 ts strain growth, BacTiter-Glo, 24 h. inhibition, % at 20 µM;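 active = inhibition of at least 40%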;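 note: mutant grown at 25 °C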
tim10-1 conf – tim10-1 yeast growth inhibition, confirmed. shares compounds with tim10-1 inh. S. cerevisiae tim10-1 ts strain growth, BacTiter-Glo, 24 h. inhibition, % at 20 µM. hit rate 56% among 7,400. AID 463213;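 active = inhibition of yeast growth at or above a set limit in either of two repeat tests at 20 µM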;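 note: tim10-1 mutant grown at permissive 25 °C to find synthetic lethal compounds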
TIM10 conf – confirmation of TIM10 yeast growth inhibitors; shares compounds with TIM10 inh; S. cerevisiae tim10 strain growth, BacTiter-Glo luminescence, 24 h; inhibition, % at 10 µM; hit rate 63% among 4,600;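 active = inhibition of yeast growth at or above a set limit in either of two replicates at 10 µM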; note: this counterscreen used the strain with wild-type TIM10
Large screens that a line does not name were inactive (follow-up assays come after a bar, where shown). Most compounds without a hit are left out; they make up all but 4.8% or so of the library.

CO/N=C/c1ccc(Sc2ccccc2)c([N+](=O)[O-])c1	none
CCCc1ccc(OC(=O)c2ccc(O)cc2Cl)cc1	SKKanGAS inh 81, TIM10 inh 41, tim10-1 inh 51 | tim10-1 conf 38 | TIM10 conf 45
CCSc1nc2ccccc2n1C(=O)/C=C\c1ccc(OC)c(OC)c1	TIM10 inh 52, tim10-1 inh 65 | tim10-1 conf 56 | TIM10 conf inactive
CCOC(=O)C1(Cc2ccccc2C(F)(F)F)CCN(C2CCCC2)CC1	none
CC1CCN(c2ccccc2NC(=S)NC(=O)c2cccs2)CC1	SKKanGAS inh 87, TIM10 inh 48, tim10-1 inh 49 | tim10-1 conf 34 | TIM10 conf 38
Cc1ccnc(Nc2nc(-c3c(C)nc4sccn34)cs2)c1	TIM10 inh 45, tim10-1 inh 44 | tim10-1 conf inactive | TIM10 conf 32
CCC(C)c1ccc(NS(=O)(=O)c2c(C)[nH]c(=O)[nH]c2=O)cc1 (stereo not given)	none
Cc1nc(-c2ccc(Cl)cc2)sc1C(=O)O	none
Cc1cc(Sc2nc(N)ncc2[N+](=O)[O-])ncn1	TIM10 inh 48.7, tim10-1 inh 51.4 | tim10-1 conf 47.9 | TIM10 conf 31.9
O=C(NC(=S)Nc1ccc(Cl)c(C(=O)O)c1)c1ccc(OCc2ccccc2)cc1	none
Cc1nccn1-c1cc(C(C)(C)C)nc2c(-c3ccccc3)cnn12	TIM10 inh 53.8, tim10-1 inh 50.4 | tim10-1 conf 48.1 | TIM10 conf 54.7
CC(=O)O[C@@H]1C[C@H]2C(C)(C)C(=O)C=C[C@]2(C)[C@H]2CC[C@@]3(C)[C@H](c4ccoc4)OC(=O)[C@H]4O[C@]43[C@@]21C	none
CCc1ccc(N(CC(=O)Nc2nc3ccc(C)cc3s2)S(=O)(=O)c2c(C)noc2C)cc1	none
CCOC(=O)c1nnc(-c2ccc(C)cc2)nc1Oc1ccccc1Cl	none (no result: PfHsp90 set2)
CCCN1C(=O)/C(=C/c2ccncc2)SC1=S	TIM10 inh 53.2, tim10-1 inh 44.5 | tim10-1 conf inactive | TIM10 conf inactive
COc1ccccc1NC(=S)NCc1ccccc1Cl	none
COC(=O)C(=C/C(C)=C/c1cccs1)C(=O)OC	TIM10 inh 43.4, tim10-1 inh 43.7 | tim10-1 conf inactive | TIM10 conf 43.1
CCOC(=O)c1ccc(NC(=O)c2cc(C)nc3ccccc23)cc1	none
COc1ccc(N2CCN(C(=O)CCC(=O)c3cc(C)sc3C)CC2)cc1	none
CCS(=O)(=O)N1Cc2ccccc2CC1C(=O)NC(C)C12CC3CC(CC(C3)C1)C2 (stereo not given)	TIM10 inh 47, tim10-1 inh 41 | tim10-1 conf 30 | TIM10 conf inactive
O=C(Nc1ccccc1)Nc1ccc(S(=O)(=O)N2CCCCC2)cc1	TIM10 inh 51, tim10-1 inh 43 | tim10-1 conf 32 | TIM10 conf inactive
CN(C)NC(=S)Nc1cccc(C(F)(F)F)c1	none
CCCn1nc2cc(C(=O)NCC34CC5CC(CC(C5)C3)C4)ccc2c1OCC	none
CCCCCCN(C(=O)CCCCCN1C(=O)NC(c2ccc(-c3ccccc3)cc2)C(C(=O)OCc2ccccc2)=C1C)C(C(=O)NCCCC)c1ccc(O)cc1 (stereo not given)	none (no result: tim23-1 inh, PfHsp90 set2, SKKanGAS inh, TIM10 inh, tim10-1 inh)
COc1ccccc1C(=O)COC(=O)c1cc([N+](=O)[O-])ccc1N1CCOCC1	none (no result: NALP1 yeast inh)
O=C(CCl)c1ccc2c(c1)CCN2C(=O)C1CCCCC1	TIM10 inh 76, tim10-1 inh 62 (no result: PfHsp90 set2) | tim10-1 conf 36 | TIM10 conf 65
N#CC1(C#N)CC(C=O)=C(N)C1(C#N)CC(=O)C12CC3CC(CC(C3)C1)C2 (stereo not given)	TIM10 inh 48, tim10-1 inh 40 | tim10-1 conf 48 | TIM10 conf 40
NC1(C(=O)O)CSSC1	none (no result: tim23-1 inh, SKKanGAS inh, TIM10 inh, NALP1 yeast inh, tim10-1 inh)
N/C(Cc1ccc(Cl)cc1Cl)=N\OC(=O)c1ccccc1	TIM10 inh 86, tim10-1 inh 65 (no result: PfHsp90 set2) | tim10-1 conf inactive | TIM10 conf 84
CCCCOC(=O)/C(=C/C=C/c1ccccc1)NC(=O)c1ccccc1	none
CCOc1ccc(CSCCNC(=S)Nc2ccccc2)cc1	TIM10 inh 47, tim10-1 inh 42 | tim10-1 conf inactive | TIM10 conf inactive
FC(F)Sc1ccc(NC(=S)NCc2ccccc2)cc1	TIM10 inh 56, tim10-1 inh 48 | tim10-1 conf 41 | TIM10 conf 44
O=C(O)c1cnn(-c2nc(-c3ccc(Cl)cc3)cs2)c1C(F)(F)F	none
CN(C)CCCN(C(=O)c1ccc(S(=O)(=O)N2CCc3ccccc3C2)cc1)c1nc2c(F)cccc2s1	none
COc1ccc(NC(=O)/C(C#N)=C/c2c(C)nn(-c3ccc(F)cc3)c2Cl)cc1OC	TIM10 inh 49, tim10-1 inh 51 | tim10-1 conf 45 | TIM10 conf 42
FC(F)Sc1ccc(NC(=S)NCC2CCCCC2)cc1	TIM10 inh 69, tim10-1 inh 71 | tim10-1 conf 60 | TIM10 conf 60
C/C(=N\N=c1/sc2ccccc2n1C)c1ccccn1	TIM10 inh 43, tim10-1 inh 43 | tim10-1 conf 35 | TIM10 conf inactive
O=C(/C=C/c1ccc(Cl)cc1)NCCSc1ccccc1	none (no result: PfHsp90 set2)
O=C(c1cc(COc2ccc(F)cc2Cl)on1)N1CCC(OCc2cccnc2)CC1	TIM10 inh 52.0, tim10-1 inh 53.2 | tim10-1 conf 47.8 | TIM10 conf 52.5
Cc1ccc(NC(=S)NNC(=O)C2CC2c2ccc(C)cc2)cc1 (stereo not given)	TIM10 inh 40, tim10-1 inh 41 | tim10-1 conf inactive | TIM10 conf inactive
CCOC(=O)c1cnc2c(ccc3ccccc32)c1NCCCN(C)C	TIM10 inh 80.8, tim10-1 inh 49.5 | tim10-1 conf 64.9 | TIM10 conf 79.8
NC(=O)C12CCCC(Br)(CCC1)C2	none (no result: NALP1 yeast inh)
Cc1ccc(C(c2nnnn2CCc2ccccc2)N2CCC(C)CC2)cc1 (stereo not given)	TIM10 inh 46.9, tim10-1 inh 44.9 | tim10-1 conf 35.9 | TIM10 conf inactive
O=C(CSc1nc2ccccc2s1)N/N=C/c1ccco1	none
Cc1ccc(N2C(=O)CC(Sc3nc4ccccc4o3)C2=O)cc1Cl (stereo not given)	TIM10 inh 50, tim10-1 inh 59 (no result: PfHsp90 set2) | tim10-1 conf 43 | TIM10 conf 34
CN(C)c1ccc(C(O)Cc2nc3ccccc3n2C)cc1 (stereo not given)	none
CCOC(=O)C1CCN(C(=O)c2sc3nc(-c4ccc(F)cc4)cn3c2C)CC1	TIM10 inh 78.1, tim10-1 inh 74.2 | tim10-1 conf 73.8 | TIM10 conf 69.2
